Data on 98 compounds can be found in PubChem BioAssay AID1347165 (National Center for Advancing Translational Sciences (NCATS), 2019).

Each structure is given as a SMILES string. Screen size: about 220,000 compounds; about 5,700 (2.6%) were called active. A call without a number means that no potency is given here. Inconclusive results (about 18%) are left out. Calls follow the shape of the dose curve; as a rule, active = well fitted inhibition curve with a large enough effect; inconclusive = small, poorly fitted or top-dose-only effect; inactive = no such curve, though single readings can be large or run the other way. The full list was thinned out, with actives kept by preference.
Potency is read from the fitted curve at half-maximal effect.

Chain of Lysine-specific demethylase 5B (Homo sapiens) (Q9UGL1 whole entry, looked up, the tested form may be a part): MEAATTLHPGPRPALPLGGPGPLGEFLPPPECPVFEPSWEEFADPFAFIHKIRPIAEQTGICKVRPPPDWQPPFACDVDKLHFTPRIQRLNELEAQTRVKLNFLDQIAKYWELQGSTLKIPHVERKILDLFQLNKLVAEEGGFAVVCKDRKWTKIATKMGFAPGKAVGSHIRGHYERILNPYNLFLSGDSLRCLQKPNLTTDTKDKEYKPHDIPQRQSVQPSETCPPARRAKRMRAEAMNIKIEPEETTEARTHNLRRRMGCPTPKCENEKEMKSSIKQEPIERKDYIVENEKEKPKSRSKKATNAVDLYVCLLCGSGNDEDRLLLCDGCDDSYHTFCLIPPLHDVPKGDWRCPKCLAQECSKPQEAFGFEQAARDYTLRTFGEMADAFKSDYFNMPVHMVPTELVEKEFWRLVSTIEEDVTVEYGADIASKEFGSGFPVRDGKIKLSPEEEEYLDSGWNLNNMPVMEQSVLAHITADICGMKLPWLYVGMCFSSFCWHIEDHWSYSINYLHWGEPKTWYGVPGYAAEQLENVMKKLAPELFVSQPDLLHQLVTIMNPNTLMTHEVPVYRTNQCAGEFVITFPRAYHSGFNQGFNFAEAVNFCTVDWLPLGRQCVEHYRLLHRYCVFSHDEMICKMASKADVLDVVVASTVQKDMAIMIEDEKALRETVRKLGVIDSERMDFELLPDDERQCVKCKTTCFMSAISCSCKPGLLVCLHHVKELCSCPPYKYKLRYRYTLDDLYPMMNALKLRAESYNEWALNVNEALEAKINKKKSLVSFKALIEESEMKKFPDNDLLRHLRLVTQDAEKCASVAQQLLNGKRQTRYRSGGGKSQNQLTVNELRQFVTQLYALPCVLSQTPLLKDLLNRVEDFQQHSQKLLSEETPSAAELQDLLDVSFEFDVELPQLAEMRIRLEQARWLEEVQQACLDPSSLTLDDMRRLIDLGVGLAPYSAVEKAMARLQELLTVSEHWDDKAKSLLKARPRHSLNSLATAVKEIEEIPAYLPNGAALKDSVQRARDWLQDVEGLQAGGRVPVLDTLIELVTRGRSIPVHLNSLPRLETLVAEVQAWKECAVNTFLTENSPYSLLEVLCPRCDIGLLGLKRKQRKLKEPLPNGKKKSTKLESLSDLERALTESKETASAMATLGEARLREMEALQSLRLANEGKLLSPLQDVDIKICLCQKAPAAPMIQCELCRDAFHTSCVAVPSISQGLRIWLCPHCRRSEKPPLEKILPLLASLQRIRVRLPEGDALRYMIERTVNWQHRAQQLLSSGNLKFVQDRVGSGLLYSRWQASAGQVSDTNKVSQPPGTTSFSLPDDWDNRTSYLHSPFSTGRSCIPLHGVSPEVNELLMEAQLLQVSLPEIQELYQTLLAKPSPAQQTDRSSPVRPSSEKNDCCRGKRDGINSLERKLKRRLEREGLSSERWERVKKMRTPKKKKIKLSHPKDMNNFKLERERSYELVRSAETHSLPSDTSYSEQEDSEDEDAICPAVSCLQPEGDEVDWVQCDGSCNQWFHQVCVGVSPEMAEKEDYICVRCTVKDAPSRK

In the assay the target is Lysine-specific demethylase 5B (Homo sapiens) (UniProt Q9UGL1). The experiment in a line: Primary screen for KDM5B Histone Demethylases FDH-coupled qHTS. Also: nearly all actives have a fitted effect of over 70% in size. The conditions noted are these: FDH-coupled NADH fluorescence (FDH is formaldehyde dehydrogenase); series mostly up to 57.7 µM. The procedure, abridged:
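Inhibition is measured as reduced NADH fluorescence generation from FDH coupling to formaldehyde release. Truncated KDM5BΔAP at 200 nM final acts on H3K4me3 peptide (12.5 µM in substrate mix) in pH 7.5 HEPES buffer with Tween-20, 30 min, room temperature.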
(In general: Quantitative high-throughput screening tests each substance at several concentrations.)
For `O=C(NC1CCN(c2cc(-c3ccc(F)cc3)[nH]n2)C1)c1ccc2c(c1)OCO2` (stereo not drawn), the Potency result was “inactive”.
Under `COc1ccc(Nc2cnc3ccc(-c4ccc(OC)nc4)nn23)cc1` stands “inactive”; under `CC(C)(C)C(=O)c1cn(CCOc2ccccc2F)c2ccccc12`, “inactive”.
Under `CCOc1ccc(-c2cc3c(=O)n(CC(=O)NCc4ccc(OC)cc4)ccn3n2)cc1` stands “inactive”.
Then `COc1nc2ccccc2nc1N1CCC(C(=O)NCc2ccccc2)CC1`, with “inactive”; and `Cc1ccc(OCCOc2cccc(/C=N/NC(N)=O)c2)cc1`, with “inactive”.
For the compound `Cc1ccc(C(=O)C(C)OC(=O)Cc2n[nH]c(=O)c3ccccc23)cc1C` (stereo not drawn), the Potency entry is “inactive”.
Then `COc1ccccc1C(=O)OCC(=O)NCCNC(=O)COC(=O)c1ccccc1OC`, with “inactive”.
Then `CN(C)C(=O)c1cccnc1OC1CCN(C(=O)Cc2ccc(Cl)cc2)C1` (stereo not drawn), with “inactive”.
With `O=C(NC1CCN(c2cc(C(F)(F)F)ncn2)CC1)c1ccc(F)cc1`, the Potency result was “inactive”.
Then `O=C(Nc1cc(F)ccc1F)N1CCC2(CC1)Oc1ccccc1C(=O)N2Cc1ccccc1F`, with “inactive”.
Consider `O=C(c1ccc2cc[nH]c2c1)N1CCC2(CC1)N=C(c1ccc(Cl)cc1)NO2`, for which the Potency is 28.2 µM (active).
Take `Cc1ccccc1/C=C1\Oc2cc(OS(C)(=O)=O)ccc2C1=O`: the Potency result is “inactive”.
Under `Cc1ccc(C(NC(=O)c2ccccc2Cl)C(Cl)(Cl)Cl)cc1` (stereo not drawn) stands “inactive”; under `Cc1nc2sc3c(c2c2nc(-c4ccc(O)cc4)nn12)CC(C)(C)OC3`, “inactive”.
Then `O=C(OCc1ccc(F)cc1)c1cnc2ccccc2n1`, with “inactive”; and `CCOc1cc(C)c(Cl)cc1S(=O)(=O)N1CCCCC1C` (stereo not drawn), with “inactive”; and `CC(C)(C)C(=O)COC(=O)c1cc(-c2ccccc2)c(N2CCOCC2)s1`, with “inactive”.
Under `COc1ccc(NC(=O)C2(C)CN(C)Cc3ccc(Nc4cccc(OC)c4)nc32)cc1` (stereo not drawn) stands 14.1 µM (active); under `COc1ncccc1-c1cnc2[nH]cc(CC(=O)N(C)Cc3ccccc3)c2c1`, 28.2 µM (active); under `COC(=O)CC1c2cc(OC)c(OC)cc2CCN1Cc1nc(CC(C)C)no1` (stereo not drawn), “inactive”.
Consider `Cc1c(C(=O)N(Cc2nc3ccccc3c(=O)[nH]2)C(C)C)oc2ccc(Cl)cc12`, for which the Potency result is “inactive”.
As for `CC(c1nc(-c2cccs2)no1)N(C)Cc1ccc(F)cc1F` (stereo not drawn), the Potency result is “inactive”.
Under `COc1cccc(CNC(=O)Cn2c(N(C)Cc3ccccc3)nc(C)cc2=O)c1OC` stands “inactive”.
Then `COCCCNC(=O)c1ccc2c(c1)n(Cc1cccc(OC)c1)c(=O)c1ccnn12`, with “inactive”.
Then `O=C(NNC(=O)C1CCC1)c1ccccc1`, with “inactive”; and `Brc1ccc(-c2noc(-c3ccccc3)n2)o1`, with “inactive”.
`Cc1ccc(C(=O)NCc2nc(C)cs2)cn1`: the Potency result was “inactive”.
Under `Cc1ccc(OCc2nc(C3CCN(C(=O)CCc4nc5ccc(Cl)cc5[nH]4)CC3)no2)cc1` stands “inactive”; under `O=C(c1ccc2[nH]ccc2c1)N1CCN(S(=O)(=O)c2cccc3nonc23)CC1`, “inactive”; under `Cc1cccc(CN2CCc3nc(C(=O)Nc4ccc(Cl)cc4)oc3CC2)c1`, 31.6 µM (active).
Under `CN1[C@@H](CCC(=O)N2CCN(c3ccccc3)CC2)CNC(=O)[C@H]2NCC[C@H]21` stands “inactive”.
Then `CCc1ccccc1NC(=O)c1cc(C)nc2ccccc12`, with “inactive”; and `O=C(c1ccnc(-c2nnc3ccc(N4CCOCC4)nn23)c1)N1CCCCC1`, with “inactive”; and `Cc1ccccc1NC(=O)C1CC(=O)Nc2nc(SCc3ccccc3)nn21` (stereo not drawn), with “inactive”.
On to `COc1ccc(NC(=O)O[C@@H]2CO[C@H]3[C@@H]2OC[C@@H]3NC(=O)C2CCCCC2)cc1`, for which the Potency entry is “inactive”.
Then `COc1cc(C2Nc3ccc(C)cc3[C@H]3OCCC[C@@H]23)cc(Cl)c1O` (stereo partly drawn), with “inactive”; and `Cc1noc(-c2cccn3c(CNC(=O)CCc4ccccc4)nnc23)n1`, with 22.4 µM (active).
Consider `Cc1cc(C)n(CC(=O)N2CCCC3(C2)Nc2cccnc2NC3=NC2CCCC2)n1` (stereo not drawn), for which the Potency was 28.2 µM (active).
Then `Cc1[nH]c2ccccc2c1C(=O)COc1ccc(C(N)=O)cc1`, with “inactive”.
In the case of `O=C(NCc1cccnc1)c1cnc2ccccc2n1`, the Potency result is “inactive”.
Then `COCc1nc(C2CCCN(C(=O)CCC3CCCC3)C2)no1` (stereo not drawn), with “inactive”; and `COc1cc(C(=O)OC2CCCCC2=O)ccc1OCc1ccccc1Cl` (stereo not drawn), with “inactive”; and `COCCn1c(C)nnc1-c1cc(-c2cccc(F)c2)ccn1`, with “inactive”.
Then `CC(=O)c1ccc(NC(=O)COc2ccccc2-c2nc(-c3ccccc3)no2)cc1`, with “inactive”; and `COc1cccc(C(=O)Oc2ccc(C)cc2C(=O)/C=C/c2ccc(F)cc2)c1`, with “inactive”.
Then `Cn1ncc(Br)c1C(=O)NC1CCCC1`, with “inactive”; and `C#Cc1cccc(NS(=O)(=O)c2ccc(OC)c3ncccc23)c1`, with “inactive”.
In the case of `COc1cccc(C(=O)Nc2ccc3c(c2)CN(Cc2ccc(OC)cc2OC)C(=O)CO3)c1`, the Potency result is “inactive”.
Then `O=C(CN1CCN(c2ccccc2)CC1)Nc1ccc(F)cc1`, with “inactive”; and `O=C1Cc2c(-c3ccc(F)cc3F)n[nH]c2CN1Cc1ccccc1F`, with “inactive”; and `Cn1c(=O)c2c(nc(SCC(=O)Nc3ccccc3F)n2Cc2ccccc2)n(C)c1=O`, with “inactive”.
Under `O=C(Nc1ccc2oc(-c3ccc(F)cc3)nc2c1)c1ccc2c(c1)OCCO2` stands “inactive”; under `CN(C(=O)CCc1c[nH]c2ccccc12)C1CCCC1`, “inactive”; under `COc1nc2nc(CC3CC3)n(C)c2cc1-c1cccc(NC(C)=O)c1`, 35.5 µM (active).
Under `COc1cccc(CN2CCN(Cc3ncccc3C)CC2)c1O` stands “inactive”.
Turning to `COc1cc(NC(=O)CSc2nnc3ccc(-c4ccncc4)nn23)cc(OC)c1`, the Potency result is “inactive”.
Under `c1coc(-c2ccnc3nc(C4CC4)nn23)c1` stands 28.2 µM (active); under `Cc1cc(OCC(=O)N2CCN(c3ncccn3)CC2)ccc1Cl`, “inactive”; under `N#Cc1cccc(C2CCN(C(=O)C3CCN(C(=O)C4CC4)CC3)CC2)c1`, “inactive”.
In the case of `Cc1nc2ncccn2c1C(=O)N[C@@H]1CCOC[C@H]1Oc1ccccn1`, the Potency is 31.6 µM (active).
Then `FC(F)(F)c1ccc(CCNC(=S)NC2CC2)cc1`, with “inactive”; and `COc1ccccc1C(=O)N1CCC2(CCC(=O)N(Cc3ccccc3)CC2)CC1`, with “inactive”; and `Cc1nc(CCNS(=O)(=O)c2cccnc2)no1`, with “inactive”.
For `COc1ccc(-c2cc(N3CCN(C(=O)Cc4cccc(OC)c4)CC3)n[nH]2)cc1`, the Potency entry was “inactive”.
Under `CCc1ccc2oc(C(=O)Nc3ccccc3Cl)cc(=O)c2c1` stands “inactive”.
Then `CCCn1nc(C(=O)NCc2cccc(OC)c2)c2ccccc2c1=O`, with “inactive”.
Then `Cc1cc(C)c(CNC(=O)c2nc(-c3cccc(CO)c3)cc3c2ccn3C)c(=O)[nH]1`, with 35.5 µM (active).
`COc1ccccc1CN1CC[C@@H](CO)N(C)c2ncccc2C1`: the Potency was 31.6 µM (active).
Under `COCCN(C)C[C@H]1C[C@H](CO)CN(C(=O)c2ccc(C(C)C)[nH]c2=O)C1` stands “inactive”; under `Cn1cccc1CN1CCC2(CC1)CNc1ccccc1[S+](=O)([O-])N2`, “inactive”.
Under `Cc1c(C)n2c3c(=O)[nH]c(=O)n(C)c3nc2n1CCN1CCN(Cc2ccc(F)cc2)CC1` stands “inactive”; under `O=[N+]([O-])c1ccc(/C=N/OCc2cc(F)cc3cccnc23)cc1`, “inactive”.
Under `O=Cc1cc(Cl)ccc1O` stands “inactive”; under `C=CCOC(=O)Nc1nc2c(s1)C[C@@H]1[C@](C)(CO)[C@H](O)CC[C@@]1(C)[C@@H]2CC(=O)N(CC)CC`, “inactive”.
In the case of `CCN(CCCNC(=O)c1nn(-c2ccc(OC)cc2)c(=O)c2ccccc12)Cc1ccccc1`, the Potency entry is “inactive”.
Under `CN(C)C[C@@H]1CN(c2ccncn2)C[C@H]1NC(=O)c1cc(C2CC2)[nH]n1` stands “inactive”.
Under `CC(C)N1C(=O)C2(CCCC2)C1C(=O)Nc1ccc2c(c1)N(C)CCC2` (stereo not drawn) stands 31.6 µM (active); under `CC(C)(C)c1ccnc(N[C@H]2CO[C@H]3[C@@H]2OC[C@@H]3NC(=O)CC2(CC(=O)O)CCCC2)n1`, “inactive”; under `CCCCc1ccc(C(=O)NCc2cccnc2)cc1`, “inactive”.
As to `COc1ccccc1-c1cc(C(=O)N(C)C)nc2c1cnn2C`, the Potency was 89.1 µM (active).
Under `COc1ccccc1N1CCN(C(=O)c2ccccc2-c2ncc[nH]2)CC1=O` stands “inactive”; under `C=CCN(C)C(=O)C[C@@H]1c2nc(NC(=O)c3ccc(C(C)(C)C)cc3)sc2C[C@@H]2[C@](C)(CO)[C@H](O)CC[C@]21C`, 31.6 µM (active).
Under `CC(Sc1ncnc2nc[nH]c12)C(=O)NCc1ccc(Cl)c(Cl)c1` (stereo not drawn) stands “inactive”.
Under `Cc1nn2c(c1-c1ccccc1N1CCCC1)N(C(=O)c1ccn(C)n1)CCC2` stands 7.94 µM (active); under `N#Cc1c(N)n[nH]c1CCCNc1ncnc2c1oc1ccccc12`, “inactive”; under `Cc1ccc(-n2nnnc2SCc2nc3ccsc3c(=O)[nH]2)c(C)c1`, “inactive”.
On to `CC(=O)N1CCN(C(=O)C[C@@H]2c3nc(NC(=O)c4cccs4)sc3C[C@@H]3[C@](C)(CO)[C@H](O)CC[C@]32C)CC1`, for which the Potency result is “inactive”.
Under `CC/C(=N/N=C(/CC)c1ccccc1)c1ccccc1` stands “inactive”; under `Cc1ccc2[nH]c(=O)c(CCC(=O)NCc3ccncc3)cc2c1`, 25.1 µM (active).
Under `COc1ccc(OC)c(NC(=O)c2nc3ccccc3nc2N2CCCC2)c1` stands “inactive”; under `Cn1cc([C@@H](NC(=O)CCc2cn3ccccc3n2)C2CC(O)C2)cn1` (stereo partly drawn), 31.6 µM (active).
Turning to `O=C(NCCCn1ccnc1)c1ccc(-c2ncc3cnc(-c4cccc(F)c4)cn23)cc1`, the Potency was 17.8 µM (active).
In the case of `COC(=O)[C@@H]1CN(C(=O)c2cccnc2)CCN1C(C)=O`, the Potency entry is “inactive”.
Then `O=C(NCc1ccccc1)N1CCN2C(=O)NC[C@H]2C1`, with “inactive”; and `Cn1ccc2cc(S(=O)(=O)N3CCC(C(=O)NCCN4CCCC4)CC3)ccc21`, with “inactive”.
Under `CCN1CCN(C(c2ccccc2)c2c(O)cc(C)n(CC)c2=O)CC1` (stereo not drawn) stands “inactive”; under `CSc1ccc(CNC(=O)c2cc3c(s2)CCCC3)cc1`, “inactive”.
